# Results taken from PubChem BioAssay (EPA / NIEHS).
# Calls of active or inactive are those of the source. Rule for the calls: active = hit-call score of the fitted dose curve at least 0.9, where 1 is the maximum; inactive = score below 0.9.
# Read-out: CYP2C8 (gene 1558)
# Test: LTEA_HepaRG_CYP2C8: Life Technologies and Expression Analysis (LTEA) Assay for CYP2C8 using HepaRG (AID 2283483)
# Conditions: mRNA level, 48 h; actives raise or lower the signal
# Method: LTEA_HepaRG is a cell based, multiplexed-readout assay that uses HepaRG, a human liver cell line, with measurements taken at 48 hours after chemical dosing on a 96-well plate.LTEA_HepaRG_CYP2C8 is one of 102 assay component(s) measured in the LTEA HepaRG cell culture assay. It is a marker of NR mediated metabolism.Data from the assay component LTEA_HepaRG_CYP2C8 was analyzed into 1 endpoint. This assay endpoint, LTEA_HepaRG_CYP2C8, was analyzed with bidirectional fitting relative to DMSO as the negative control and baseline of activity. Using a type of inducible reporter, measures of mRNA induction for gain or loss-of-signal activity can be used to understand regulation of transcription factor activity. To generalize the intended target to other relatable targets, this assay endpoint is annotated to the cyp intended target family, where the subfamily is xenobiotic metabolism.
# A total of 1060 chemcials from the ToxCast library were tested in eight-point concentration-response experiments. Cell culture and cytotoxicity assays were conducted at Thermo Fisher Scientific's Custom Services facility (Madison, WI). A single lot of human HepaRG cells (Thermo Fisher Scientific, Frederick, MD) was used for the cell culture experiments. 96-well format collagen type I coated plates of human HepaRG cells were prepared using established methods. Briefly, cryopreserved HepaRG cells were thawed, plated at a density of approximately 100,000 cells/well in HepaRG Thaw, Plate, and General Purpose media (HPRG770, Thermo Fisher Scientific), and incubated for 48 hours. 0.5% DMSO was selected as vehicle control to balance the requisite need of DMSO in HepaRG cultures to maintain differentiation (for example, baseline metabolism, proportions of hepatocytes vs. cholangiocytes), while enabling further hepatic receptor pathway activation (for example, PXR and CAR) in response to chemical exposure. 48 hours after plating, the culture medium was replaced with HepaRG Serum-Free Incudtion Media. Cells were exposed to each test chemical in duplicate and maintained in CO2 incubators for another 48 hours. Chemical plates were thawed to room temperature and 200x concentrations of treatment groups were prepared. 8-point conentration-reponse curves were made with the highest exposure at 100 uM, followed by half-log dilutions, all in 0.5% DMSO. Each test plate contained variouse controls, induction positive controls (1mM phenobarbital), cytotoxicity positive controls ([…] aflatoxin B1), vehicle controls (0.5% DMSO), and total lysis controls (0.5% DMSO). Cell morphology images were taken using an Essen IncuCyte FLR automated microscope, with six 96-well plates imaged in about 24 minutes. Images were captured and exported and JPEG files. Spent culture media was transfered to black-well plates for the LDH assay, and remaining media was sorted at -80 C for later use. Cells were treated with RLT buffer and frozen until shipped for gene expression analysis. Total RNA was isolated from the cell suspension in 75 uL of Buffer RLT (Qiagen, Germantown, MD 20874) by Quintiles/Expression Analysis (Durham, NC) using a custom isolation procedure. Total RNA from each plate well was transferred to a preamplification plate. Fluidigm's 96.96 Dynamic ArrayTM (Fluidigm, Amsterdam, the Netherlands) technology was used for gene expression analyses by quantitative reverse transcription polymerase chain reaction (qRT-PCR, performed by Quintiles/Expression Analysis, Durham, NC)89. Standard TaqManTM Assays (Applied Biosystems/ThermoFisher Scientific, Foster City, CA) were used to assess the expression of 93 genes selected based on their selectivity and sensitivity to important hepatic receptors known to be modulated by environmental chemicals; importance in human hepatocyte functionality; and hepatotoxicity. […]
SMILES,outcome,AC50
CCc1cnc(C2=NC(C)(C(C)C)C(=O)N2)c(C(=O)O)c1 (stereo not given),inactive,–
CCCCSP(=O)(SCCCC)SCCCC,inactive,–
CN(C)NC(=O)CCC(=O)O,inactive,–
CC(C)N(C(=O)SCC(Cl)=C(Cl)Cl)C(C)C,inactive,–
CC(=NC#N)N(C)Cc1ccc(Cl)nc1,–,50 µM (active)
CCOP(=S)(OCC)SCCSCC,inactive,–
CCOP(=S)(Oc1cnc(C(C)(C)C)nc1)OC(C)C (stereo not given),inactive,–
CCNc1nc(Cl)nc(NC(C)(C)C#N)n1,inactive,–
S=C1NCCN1,inactive,–
CSc1nc(NC(C)C)nc(NC(C)C)n1,inactive,–
CCCCOC(=O)[C@@H](C)Oc1ccc(Oc2ccc(C#N)cc2F)cc1,inactive,–
CN(C)[C@@H]1C(=O)C(C(N)=O)=C(O)[C@@]2(O)C(=O)C3=C(O)c4c(O)cccc4[C@@](C)(O)[C@H]3[C@H](O)[C@@H]12,inactive,–
C[Si](Cn1cncn1)(c1ccc(F)cc1)c1ccc(F)cc1,–,71.8 µM (active)
CN(C)C(=O)Nc1cccc(C(F)(F)F)c1,–,12.1 µM (active)
CNC(=O)Oc1cccc2c1OC(C)(C)O2,inactive,–
CC[C@H](C)[C@H]1O[C@]2(C=C[C@@H]1C)C[C@@H]1C[C@@H](C/C=C(\C)[C@@H](O[C@H]3C[C@H](OC)[C@@H](O[C@H]4C[C@H](OC)[C@@H](NC)[C@H](C)O4)[C@H](C)O3)[C@@H](C)/C=C/C=C3\CO[C@@H]4[C@H](O)C(C)=C[C@@H](C(=O)O1)[C@]34O)O2,inactive,–
CC(Oc1cccc(Cl)c1)C(=O)O (stereo not given),–,14.4 µM (active)
Cc1cc(C2CC2)nc(Nc2ccccc2)n1,inactive,–
CCOP(=O)(OCC)Oc1cc(C)nc(C(C)C)n1,inactive,–
CCCOCC(=Nc1ccc(Cl)cc1C(F)(F)F)n1ccnc1,–,25.7 µM (active)

SMILES,outcome,AC50
CCC(=NOC/C=C/Cl)C1=C(O)CC(C2CCOCC2)CC1=O (stereo not given),inactive,–
COc1ccc(C(=CC(=O)N2CCOCC2)c2ccc(Cl)cc2)cc1OC,–,10.4 µM (active)
COP(=O)(OC)OC(Br)C(Cl)(Cl)Br (stereo not given),inactive,–
CSC1=N[C@@](C)(c2ccccc2)C(=O)N1Nc1ccccc1,–,34.6 µM (active)
CNC(=O)ON=C(C)SC,inactive,–
N#CSCSC#N,–,89.4 µM (active)
CNc1cnn(-c2cccc(C(F)(F)F)c2)c(=O)c1Cl,inactive,–
CC(C1CC1)C(O)(Cn1cncn1)c1ccc(Cl)cc1 (stereo not given),–,0.327 µM (active)
CCC(=O)Nc1ccc(Cl)c(Cl)c1,inactive,–
CCc1cccc(CC)c1N(COC)C(=O)CCl,inactive,–
COP(=O)(NC(C)=O)SC (stereo not given),inactive,–
CC(COc1ccc(Oc2ccccc2)cc1)Oc1ccccn1 (stereo not given),inactive,–
CC(C)=CC1C(C(=O)OCN2C(=O)C3=C(CCCC3)C2=O)C1(C)C (stereo not given),inactive,–
C#CCC1=C(C)C(OC(=O)C2C(C=C(C)C)C2(C)C)CC1=O (stereo not given),inactive,–
CON=C(C(=O)OC)c1ccccc1CON=C(C)c1cccc(C(F)(F)F)c1,inactive,–
COc1cccc(C(=O)NN(C(=O)c2cc(C)cc(C)c2)C(C)(C)C)c1C,–,3.61 µM (active)
CCCCOC(=O)c1ccccc1C(=O)O,inactive,–
CCCSP(=O)(OCC)SCCC,–,5.47 µM (active)
CC1(C(=O)Nc2ccc(O)c(Cl)c2Cl)CCCCC1,inactive,–
CCCCN(CC)c1c([N+](=O)[O-])cc(C(F)(F)F)cc1[N+](=O)[O-],inactive,–
